We go through eight molecules from PubChem BioAssay (Tox21).

The nature of assay [1]: qHTS assay to identify small molecule antagonists of the peroxisome proliferator-activated receptor delta (PPARd) signaling pathway - cell viability counter screen (AID 743213). Also: nearly all actives have a fitted effect of over 50% in size. Also: potency is read from the fitted curve at half-maximal effect. The method in brief:
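CellTiter-Glo was added to PPARd-bla HEK293H wells following 17 h compound treatment in the presence of 300 nM L165041. Luminescence was recorded after 30 min at room temperature.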
(In qHTS, concentration-response curves come from the screen itself.)

Assay [2] can be described thus: qHTS assay to identify small molecule agonists of the farnesoid-X-receptor (FXR) signaling pathway - cell viability counter screen (AID 743218). Also: nearly all actives have a fitted effect of over 45% in size. Also: potency is read from the fitted curve at half-maximal effect. The method in brief:
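Quantitative HTS counter screen measuring ATP-based viability via CellTiter-Glo luminescence in HEK 293T cells carrying a UAS-driven beta-lactamase reporter, after 16 h compound exposure at 37 C.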

The nature of assay [3]: qHTS assay to identify small molecule antagonists of the farnesoid-X-receptor (FXR) signaling pathway - cell viability counter screen (AID 743221; active = well fitted cell-killing curve with a large enough effect in the repeat runs, not every such curve was filed as active; also: nearly all actives have a fitted effect of over 50% in size; also: potency is read from the fitted curve at half-maximal effect). The method in brief: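 After a 5 h settling period, FXR-bla HEK 293T cells receive compound and chenodeoxycholic acid (50 uM final) and incubate 16 h at 37 C; CellTiter-Glo luminescence, read after 30 min at room temperature, reports cell viability.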

A short description of assay [4]: qHTS assay to identify small molecule agonists of the vitamin D receptor (VDR) signaling pathway - cell viability counter screen (AID 743224). Also: nearly all actives have a fitted effect of over 50% in size. Also: potency is read from the fitted curve at half-maximal effect. The method in brief:
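CellTiter-Glo viability readout on VDR-bla cells, measured after 16 h of compound treatment at 37C in the same wells.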

Assay [5] in a line: qHTS assay to identify small molecule antagonists of the vitamin D receptor (VDR) signaling pathway - cell viability counter screen (AID 743225). Also: nearly all actives have a fitted effect of over 50% in size. Also: potency is read from the fitted curve at half-maximal effect. The method in brief:
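Parallel cytotoxicity test: VDR-UAS-bla HEK 293T, 3 nM (final) 1-alpha,25-dihydroxyvitamin D3 with test compound, 16 h, 37C. Endpoint is CellTiter-Glo luminescence in the same wells.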

Assay [6] can be described thus: qHTS assay to identify small molecule agonists of the NFkB signaling pathway - cell viability counter screen (AID 1159515; calls by dose curve; also: nearly all actives have a fitted effect of over 55% in size; also: potency is read from the fitted curve at half-maximal effect). The method in brief:
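Tox21 library compounds were tested for cytotoxicity against NFkB-bla ME-180 cells during a 5 hr exposure at 37 C. CellTiter-Glo luminescence served as the viability read-out.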

The nature of assay [7]: qHTS assay to identify small molecule antagonists of the retinoid-related orphan receptor gamma (ROR-gamma) signaling pathway - cell viability counter screen (AID 1159520). Also: nearly all actives have a fitted effect of over 50% in size. Also: potency is read from the fitted curve at half-maximal effect. The method in brief:
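Tet-on ROR gamma CHO cells were given compounds for 2 hr, then doxycycline hyclate at 1 uM final, and incubated 16 hr at 37 C. Viability was measured as ATP content by CellTiter-Glo luminescence.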

In assay [8] the target is Nuclear receptor ROR-gamma (Homo sapiens) (UniProt P51449). Kind of assay: qHTS assay to identify small molecule antagonists of the retinoid-related orphan receptor gamma (ROR-gamma) signaling pathway (AID 1159521; also: nearly all actives have a fitted effect of over 50% in size; also: potency is read from the fitted curve at half-maximal effect). The method in brief: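 Decreased RORE-driven luciferase luminescence indicates antagonism. Tet-on RORγ CHO cells received compound, then 1 uM final doxycycline 2 h later; signal read after 16 h incubation.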

Assay [9] in a line: qHTS assay to identify small molecule agonists of the AP-1 signaling pathway - cell viability counter screen (AID 1159525; calls by dose curve; also: nearly all actives have a fitted effect of over 55% in size; also: potency is read from the fitted curve at half-maximal effect). The method in brief:
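Same-well cytotoxicity counter screen of the Tox21 10K library in ME-180 cells. The readout is ATP-dependent luminescence after 5 h compound treatment. Data are normalised to DMSO and tetra n-octyl ammonium bromide controls.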

Assay [10] is described as follows: qHTS assay to identify small molecule agonists of the RXR signaling pathway - cell viability counter screen (AID 1159529). Also: nearly all actives have a fitted effect of over 50% in size. Also: potency is read from the fitted curve at half-maximal effect. The method in brief:
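In this parallel viability measure, GeneBLAzer RXR-alpha HEK 293T cells (2% charcoal-stripped FBS) were given a 5 hr preincubation, treated with compounds 16 hr at 37 C, and read by CellTiter-Glo luminescence.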

Assay [11] concerns the target Peroxisome proliferator-activated receptor delta (Homo sapiens) (UniProt Q03181). Kind of assay: qHTS assay to identify small molecule agonists of the peroxisome proliferator-activated receptor delta (PPARd) signaling pathway (AID 743212; calls by dose curve). The method in brief:
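Tox21 library screened in GeneBLAzer PPARd UAS-bla HEK293H cells. After compound treatment at 37 C, a FRET-based beta-lactamase substrate was applied for 2 h and fluorescence recorded.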

For assay [12] the target is unchanged. As to the kind of experiment: qHTS assay to identify small molecule antagonists of the peroxisome proliferator-activated receptor delta (PPARd) signaling pathway (AID 743215; active = well fitted inhibition curve with a large enough effect in the signal ratio in the repeat runs, not every such curve was filed as active; the % refers to the signal ratio;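 also: cells stimulated with agonist L165041 at 300 nM final during compound exposure; series mostly up to about 62 µM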). The method in brief:
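Here, a reporter line (HEK293H, beta-lactamase under a UAS) measures PPARd signaling. Compounds are tested against agonist L165041 at 300 nM final concentration over 17 h at 37 C, with fluorescence read after substrate.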

Assay [13] has as its target Bile acid receptor (Homo sapiens) (UniProt Q96RI1). Kind of assay: qHTS assay to identify small molecule antagonists of the farnesoid-X-receptor (FXR) signaling pathway (AID 743217; active = well fitted inhibition curve with a large enough effect in the signal ratio in the repeat runs, not every such curve was filed as active; the % refers to the signal ratio). The method in brief:
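Test compounds are pin-transferred onto FXR-bla HEK 293T cells, then chenodeoxycholic acid is added at 50 uM final. After 16 h at 37 °C, LiveBLAzer B/G substrate is applied for 2 h at room temperature and fluorescence read.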

The target is the same in assay [14]. As to the kind of experiment: qHTS assay to identify small molecule agonists of the farnesoid-X-receptor (FXR) signaling pathway (AID 743220; active = well fitted activation curve with a large enough effect in the signal ratio in the repeat runs, not every such curve was filed as active; the % refers to the signal ratio). The method in brief: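 FXR-UAS-bla HEK 293T cells carrying a UAS-driven beta-lactamase reporter were plated for 5 h at 37C/5% CO2, then exposed to DMSO-dissolved Tox21 10K compounds for 16 h at 37C. A LiveBLAzer B/G FRET substrate was loaded for 2 h at room temperature before fluorescence reading.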

The target of assay [15] is Vitamin D3 receptor (Homo sapiens) (UniProt P11473). As to the kind of experiment: qHTS assay to identify small molecule agonists of the vitamin D receptor (VDR) signaling pathway (AID 743222; calls by dose curve). The method in brief:
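Tox21 cell reporter format: VDR-bla line, 16 h compound exposure in 5% CO2 at 37C, then fluorescence intensity after 2 h with LiveBLAzer B/G FRET substrate.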

Assay [16] has as its target Retinoic acid receptor RXR-alpha (Homo sapiens) (UniProt P19793). Kind of assay: qHTS assay to identify small molecule agonists of the RXR signaling pathway (AID 1159527; calls by dose curve; also: nearly all actives have a fitted effect of over 35% in size). The method in brief: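 16 hr incubation of compound-treated RXR-alpha-UAS-bla HEK 293T cells (2% charcoal-stripped FBS, 37 C) preceded a 2 hr room-temperature LiveBLAzer FRET substrate step and blue/green fluorescence measurement.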

Assay [17] is described as follows: qHTS assay to identify small molecule agonists of the endoplasmic reticulum stress response signaling pathway - cell viability counter screen (AID 1159517; calls by dose curve; also: nearly all actives have a fitted effect of over 50% in size; also: potency is read from the fitted curve at half-maximal effect). The method in brief:
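In parallel with the ESRE reporter read, cytotoxicity was scored by CellTiter-Glo luminescence (30 min, room temperature) on HeLa ESRE-bla cells dosed for 5 hr.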

The nature of assay [18]: qHTS assay to identify small molecule agonists of the AP-1 signaling pathway (AID 1159526; calls by dose curve).

SMILES strings stand for the structures. “And” between values parts separate entries of the source, which are not always exact repeats. Equal values may be shown once. Results filed as inconclusive are left out. Where a structure was tested more than once in an assay, its records may differ in their call. The source made the active and inactive calls. Unless noted, calls follow the shape of the dose curve; as a rule, active = well fitted curve in the direction sought with a large enough effect in the repeat runs; inconclusive = weak or mixed curves; inactive = no such curve, though single readings can be large; an effect the other way counts as inactive or inconclusive.

Peroxisome proliferator-activated receptor delta (Homo sapiens), sequence (Q03181 whole entry, looked up): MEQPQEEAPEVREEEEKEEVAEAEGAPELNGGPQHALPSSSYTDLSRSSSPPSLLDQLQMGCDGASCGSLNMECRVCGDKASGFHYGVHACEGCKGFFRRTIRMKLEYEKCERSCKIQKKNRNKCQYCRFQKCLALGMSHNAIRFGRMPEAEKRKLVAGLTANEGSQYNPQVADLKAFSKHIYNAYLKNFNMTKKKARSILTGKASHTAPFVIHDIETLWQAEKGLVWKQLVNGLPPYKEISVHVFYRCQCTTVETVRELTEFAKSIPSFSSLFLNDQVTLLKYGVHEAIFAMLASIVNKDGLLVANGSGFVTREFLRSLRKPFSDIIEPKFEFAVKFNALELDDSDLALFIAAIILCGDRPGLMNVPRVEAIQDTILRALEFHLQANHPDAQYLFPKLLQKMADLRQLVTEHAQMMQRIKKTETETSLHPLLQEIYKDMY
Retinoic acid receptor RXR-alpha (Homo sapiens), sequence (P19793 whole entry, looked up): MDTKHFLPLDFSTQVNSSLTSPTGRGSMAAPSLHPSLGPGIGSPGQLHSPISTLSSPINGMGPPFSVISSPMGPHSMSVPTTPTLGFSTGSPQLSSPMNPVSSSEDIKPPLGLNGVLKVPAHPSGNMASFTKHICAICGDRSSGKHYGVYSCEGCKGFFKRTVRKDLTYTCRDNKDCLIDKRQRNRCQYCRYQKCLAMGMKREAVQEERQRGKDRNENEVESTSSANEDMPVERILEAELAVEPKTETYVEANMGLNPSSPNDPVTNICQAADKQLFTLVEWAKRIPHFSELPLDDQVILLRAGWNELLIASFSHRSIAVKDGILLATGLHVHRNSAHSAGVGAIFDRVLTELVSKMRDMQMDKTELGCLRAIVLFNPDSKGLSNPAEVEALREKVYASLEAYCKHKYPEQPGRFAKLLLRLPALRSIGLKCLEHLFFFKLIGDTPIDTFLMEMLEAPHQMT
Bile acid receptor (Homo sapiens), sequence (Q96RI1 whole entry, looked up): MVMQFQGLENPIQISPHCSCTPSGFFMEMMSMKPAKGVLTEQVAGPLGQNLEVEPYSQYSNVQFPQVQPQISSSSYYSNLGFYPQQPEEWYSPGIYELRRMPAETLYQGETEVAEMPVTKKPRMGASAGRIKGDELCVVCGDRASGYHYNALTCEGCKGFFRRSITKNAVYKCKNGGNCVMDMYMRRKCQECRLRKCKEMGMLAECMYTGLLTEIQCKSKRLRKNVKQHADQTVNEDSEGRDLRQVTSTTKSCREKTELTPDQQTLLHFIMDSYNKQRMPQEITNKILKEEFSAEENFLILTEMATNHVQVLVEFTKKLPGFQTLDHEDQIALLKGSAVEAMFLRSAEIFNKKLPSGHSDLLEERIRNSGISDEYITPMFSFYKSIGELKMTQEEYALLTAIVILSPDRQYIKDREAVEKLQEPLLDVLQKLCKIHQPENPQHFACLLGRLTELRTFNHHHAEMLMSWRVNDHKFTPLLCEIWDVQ
Vitamin D3 receptor (Homo sapiens), sequence (P11473 whole entry, looked up): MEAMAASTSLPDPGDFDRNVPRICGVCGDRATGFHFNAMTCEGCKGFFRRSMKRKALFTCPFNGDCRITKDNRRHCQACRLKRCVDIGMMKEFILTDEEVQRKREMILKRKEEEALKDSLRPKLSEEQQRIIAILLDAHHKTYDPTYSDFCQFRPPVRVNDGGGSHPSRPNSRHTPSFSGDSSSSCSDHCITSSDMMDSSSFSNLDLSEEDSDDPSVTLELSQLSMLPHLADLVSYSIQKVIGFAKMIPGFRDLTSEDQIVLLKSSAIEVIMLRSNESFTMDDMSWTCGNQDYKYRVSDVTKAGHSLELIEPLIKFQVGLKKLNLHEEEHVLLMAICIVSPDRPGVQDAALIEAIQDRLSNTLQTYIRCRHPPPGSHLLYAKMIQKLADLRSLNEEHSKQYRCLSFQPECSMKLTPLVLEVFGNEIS

`COc1cc(-c2nc(NC(=O)c3cc4cc(C)cc(C)c4n3CC(=O)O)sc2CCC2CCCCC2)c(OC)cc1Cl`: the Potency was 20.1 µM (active) in assay [1]; 12.7 µM (active) in assay [2]; 14.2 µM (active) in assay [3]; 10 µM (active) in assay [4]; 10 µM (active) in [5]; 10 µM (active) in [6]. Besides, the Potency in [7] is 39.7 µM (active); in assay [8] it was 19.9 µM (active); in assay [9] it was 28.3 µM (active); in assay [10], 20.1 µM (active).

As to `Nc1ccccc1O`, the Potency entry in assay [11], in assay [1], in assay [12], in assay [13], in assay [14] and in assay [3] was “inactive” in each case. Moreover, the Potency result in [15], in assay [4], in [5], in assay [7], in assay [8] and in [16] was “inactive” each time. Besides, the Potency in [6] is 38.4 µM (active); in assay [9] it was 15.3 µM (active).

On to `CC[C@H]1O[C@]2(CC[C@@H]1C)C[C@@H]1C[C@@H](C/C=C(\C)C[C@@H](C)/C=C/C=C3\CO[C@@H]4[C@H](O)C(C)=C[C@@H](C(=O)O1)[C@]34O)O2`, for which the Potency in assay [1] is 15.3 µM (active); in assay [2], 21.7 µM (active); in assay [3], 17.2 µM (active); in assay [4], 17.2 µM (active); in assay [6] it was 24.3 µM (active); in assay [17] it was 24.3 µM (active). The Potency in assay [9] is 21.7 µM (active); in [10] it was 19.3 µM (active).

Regarding `CSc1cnc(C)cn1`, the Potency result in assay [11], in [1], in assay [12], in assay [2], in [3] and in [4] was “inactive” each time. Besides, the Potency entry in [5], in [6], in [7], in [8], in [9] and in assay [18] was “inactive” each time.

For `CCCCCCCCOC(=O)c1ccc(O)cc1`, the Potency entry in [11], in assay [2], in [3], in assay [6] and in assay [16] was “inactive” each time. Moreover, the Potency is 49 µM (active) in assay [1]; 21.8 µM (active) and 49 µM (active) in [4]; 49 µM (active) in assay [5]; 54.9 µM (active) in [17]; 54.8 µM (active) in assay [9]; 43.5 µM (active) and inactive in assay [10].

Take `C=CC(=O)OCC(CO)(COC(=O)C=C)COC(=O)C=C`: the Potency in assay [1] was 19.6 µM (active) and 13.8 µM (active); in [2], 19.6 µM (active) and 17.4 µM (active); in assay [3], 34.8 µM (active) and 30.9 µM (active); in assay [4], 12.3 µM (active) and 13.8 µM (active); in assay [5], 13.9 µM (active) and 15.5 µM (active); in assay [17] it was 21.9 µM (active). The Potency in [8] was 2.44 µM (active) and 6.86 µM (active); in [9], 49.1 µM (active) and 49 µM (active). In addition, the Potency entry in assay [6] was “inactive”.

As for `ON=C1CCCC1`, the Potency result in assay [11], in assay [1], in [12], in [13], in [2] and in assay [14] was “inactive” in each case. Besides, the Potency entry in assay [3], in [15], in assay [5], in assay [6], in assay [17] and in assay [9] was “inactive” in each case. Moreover, the Potency result in assay [18] and in [16] was “inactive” each time.

On to `CC(C)(C)C1CCC(CC2=C(O)c3ccccc3C(=O)C2=O)CC1` (centres undefined), for which the Potency entry in assay [11], in assay [1], in [6], in assay [17], in [9] and in [10] was “inactive” throughout.
